# Source: the supplement of paper PMC3545927
# This is one part of the list. The hit rate among all sequences tested is not known here.
# B1: FS-197 (peptide)
# chain: CASSVRPAREAGNASASA
# B2: FS-1210 (peptide)
# chain: CAHPLRPAREAGNASASA
# B3: HC2043 (peptide)
# chain: CAVVCCSASYAGNASASA
# B4: HC1082 (peptide)
# chain: CAGLGKVLIDAGNASASA
# B5: FS-946 (peptide)
# chain: CANPARDDRSAGNASASA
# B6: FS-278 (peptide)
# chain: CANPARVCRDAGNASASA
# B7: FS-1000 (peptide)
# chain: CAGLRRQKRDAGNASASA
# B8: HC642 (peptide)
# chain: CAGLRDLAVAAGNASASA
# B9: FS-2391 (peptide)
# chain: CALEKRSVGCAGNASASA
# B10: FS-463 (peptide)
# chain: CAMSARRARDAGNASASA
# B11: FS-926 (peptide)
# chain: CAELGRPARDAGNASASA
# B12: FS-1639 (peptide)
# chain: CALEKRQKRDAGNASASA
# B13: HC1908 (peptide)
# chain: CATTPCSGWWAGNASASA
# B14: HC1776 (peptide)
# chain: CAMEECSQHGAGNASASA
# B15: HC2377 (peptide)
# chain: CAEVPCHSPSAGNASASA
# B16: HC2347 (peptide)
# chain: CAEVFCHRPSAGNASASA
# B17: FS-1048 (peptide)
# chain: CAPKRRQKRDAGNASASA
# B18: HC1111 (peptide)
# chain: CAILRRHVGPAGNASASA
# B19: FS-1214 (peptide)
# chain: CAILRRHKRDAGNASASA
# B20: FS-440 (peptide)
# chain: CAHLQRQKRDAGNASASA
# B21: FS-336 (peptide)
# chain: CAHWSVTKRDAGNASASA
# B22: FS-1150 (peptide)
# chain: CAQHSVRKRDAGNASASA
# B23: HC2061 (peptide)
# chain: CAVVCCSNSYAGNASASA
# B24: HC2305 (peptide)
# chain: CALVPCHRPSAGNASASA
# B25: HC2124 (peptide)
# chain: CAEIVVCCSMAGNASASA
# B26: HC1491 (peptide)
# chain: CAQCCDLDPQAGNASASA
# B27: HC1760 (peptide)
# chain: CAMEECSQCLAGNASASA
# B28: HC126 (peptide)
# chain: CAEVVFSTWVAGNASASA
# Target: furin, P09958
# Test: furin cleavage Z-score vs untreated control; higher = more cleavage, active = 3.5 or more, inactive = 1 or less, 8 variable residues between constant flanks
# Outline: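 The cleavage Z-score was derived for purified furin acting on 8-mer peptides held on magnetic beads and fused to a cDNA oligonucleotide. Digests lasted 7.5, 15 or 30 min at 1:10 enzyme:substrate in 50 mM HEPES pH 7.5 with CaCl2 and NaCl. Sequencing counts of released DNA, log-transformed against furin-free reactions, were lowess-adjusted and scaled by median absolute deviation.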
# Chain of furin, P09958 (P09958 whole entry): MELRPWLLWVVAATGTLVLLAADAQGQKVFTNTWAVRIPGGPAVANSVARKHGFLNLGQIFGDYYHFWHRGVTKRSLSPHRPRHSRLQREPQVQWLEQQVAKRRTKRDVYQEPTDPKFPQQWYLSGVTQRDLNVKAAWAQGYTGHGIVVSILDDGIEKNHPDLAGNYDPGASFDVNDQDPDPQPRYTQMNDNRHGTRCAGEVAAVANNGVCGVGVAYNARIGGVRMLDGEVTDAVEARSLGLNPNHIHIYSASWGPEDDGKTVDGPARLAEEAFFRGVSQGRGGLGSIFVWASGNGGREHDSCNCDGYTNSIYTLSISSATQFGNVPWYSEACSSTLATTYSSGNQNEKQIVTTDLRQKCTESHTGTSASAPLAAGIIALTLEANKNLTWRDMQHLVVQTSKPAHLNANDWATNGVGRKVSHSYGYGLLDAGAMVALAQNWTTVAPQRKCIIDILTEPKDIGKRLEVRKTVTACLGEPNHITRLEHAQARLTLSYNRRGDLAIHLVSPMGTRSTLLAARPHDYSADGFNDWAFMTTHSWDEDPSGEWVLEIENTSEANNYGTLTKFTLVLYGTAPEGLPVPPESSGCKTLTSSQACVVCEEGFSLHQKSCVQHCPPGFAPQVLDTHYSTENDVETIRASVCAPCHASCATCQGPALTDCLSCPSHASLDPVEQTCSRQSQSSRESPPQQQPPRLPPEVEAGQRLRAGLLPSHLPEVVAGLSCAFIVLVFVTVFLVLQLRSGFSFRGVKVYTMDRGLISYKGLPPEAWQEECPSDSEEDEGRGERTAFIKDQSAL
Sequence,furin cleavage Z-score (7.5 min),furin cleavage Z-score (15 min),furin cleavage Z-score (30 min)
B1,5.98 (active),7.51 (active),5.17 (active)
B2,5.83 (active),7.36 (active),6.09 (active)
B3,0.0516 (inactive),0.0797 (inactive),0.0526 (inactive)
B4,-0.199 (inactive),-0.846 (inactive),-0.271 (inactive)
B5,1.25,0.0847 (inactive),-1.86 (inactive)
B6,6.13 (active),5.66 (active),4.1 (active)
B7,12.6 (active),12.8 (active),9.7 (active)
B8,1.12,-0.299 (inactive),-1.6 (inactive)
B9,-0.325 (inactive),-2.06 (inactive),-0.0695 (inactive)
B10,9.65 (active),10.9 (active),7.88 (active)
B11,0.0348 (inactive),-0.0349 (inactive),-0.833 (inactive)
B12,14.8 (active),13.5 (active),11.4 (active)
B13,-0.371 (inactive),-1.44 (inactive),0.0983 (inactive)
B14,-0.484 (inactive),0.542 (inactive),-0.44 (inactive)
B15,-0.25 (inactive),-0.38 (inactive),1.09
B16,-0.391 (inactive),-1 (inactive),0.51 (inactive)
B17,13.5 (active),14.7 (active),10 (active)
B18,0.0974 (inactive),-0.838 (inactive),0.671 (inactive)
B19,10.7 (active),10.2 (active),7.94 (active)
B20,6.68 (active),7.1 (active),5.53 (active)
B21,0.168 (inactive),0.304 (inactive),0.862 (inactive)
B22,11.7 (active),12.2 (active),10.4 (active)
B23,0.77 (inactive),-0.0199 (inactive),0.92 (inactive)
B24,0.746 (inactive),0.178 (inactive),0.32 (inactive)
B25,0.157 (inactive),-0.897 (inactive),0.583 (inactive)
B26,0.144 (inactive),0.912 (inactive),-0.252 (inactive)
B27,-0.273 (inactive),-0.494 (inactive),0.638 (inactive)
B28,1.73,-1.1 (inactive),-0.791 (inactive)
